HttQ103 aggreg – reduces HttQ103-GFP aggregates in PC12 cells. PC12 HttQ103-GFP aggregates, Acumen cytometry, 40 h. Potency, µM (titrated, usually from 46.1 µM), usual class: inhibitors. hit rate 1.1% among 220,000. AID 1688; note: nearly all actives have a fitted effect of over 60% in size
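Using laser scanning cytometry, GFP-positive aggregates were counted after lysis of PC12 cells induced with 100 nM tebufenozide to express HTT exon 1 Q103–GFP. Compounds were tested in titration.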
HTT ATP protect – Huntington cell model cytoprotection by ATP luminescence; PC12 HTT-Q103 induced, cytoprotection, ATP luminescence, 40 h; Potency, µM (series often up to 56.4 µM), usual class: activators; hit rate 0.14% among 230,000; AID 1471; note: nearly all actives have a fitted effect of over 45% in size
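Cells were plated at 1500 per well in phenol red-free DMEM with 5% equine and 5% calf serum. Tebufenozide (100 nM final) and compounds were added, then ATPlite reagent, and luminescence was read.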
NPSR antag – antagonists of human neuropeptide S receptor cAMP signaling | Potency, µM (titrated, usually from 38.3 µM), usual class: inhibitors | hit rate 1% among 220,000 | CHO-NPSR cells, cAMP TR-FRET, antagonist mode; note: nearly all actives have a fitted effect of over 50% in size
Target sequence (Q6W5P4 whole entry, looked up): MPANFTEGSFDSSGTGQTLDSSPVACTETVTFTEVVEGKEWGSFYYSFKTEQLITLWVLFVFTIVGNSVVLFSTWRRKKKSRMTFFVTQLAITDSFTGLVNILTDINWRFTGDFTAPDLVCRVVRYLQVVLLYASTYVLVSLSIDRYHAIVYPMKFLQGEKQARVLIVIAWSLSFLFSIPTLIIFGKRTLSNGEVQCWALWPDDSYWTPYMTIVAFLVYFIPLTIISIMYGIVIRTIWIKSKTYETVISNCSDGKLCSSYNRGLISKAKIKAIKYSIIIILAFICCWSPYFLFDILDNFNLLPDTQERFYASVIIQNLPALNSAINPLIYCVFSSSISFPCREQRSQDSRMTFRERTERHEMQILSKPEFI
LMNA splice mod – changes lamin A minigene splicing in HeLa cells | hit rate 0.01% among 200,000 | Potency, µM (top dose mostly 46.1 µM), usual class: inhibitors | AID 1487 | HeLa LMNA splicing GFP/RFP minigene ratio, 48 h; active = well fitted inhibition curve with a large enough effect in the signal ratio, with a control signal flat, not every such curve was filed as active; inconclusive = small, poorly fitted or top-dose-only effect, or effect the other way, or a change in a side signal; the % refers to the signal ratio
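Read-out is the ratio of GFP to DsRed2 object intensity, acquired by 488 nm laser-scanning cytometry on HeLa lamin A-EGFP minigene reporter cells. Compound incubation 48 hrs at 37 °C in Opti-MEM with 2% FBS; DMSO 0.5% final.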
IMPase Li inh – IMPase inhibition in cells with lithium potentiation. CHO-M1 cells, IP1 TR-FRET (IP-One), carbachol + lithium. hit rate 0.35% among 210,000. Potency, µM (highest dose often 59.4 µM), most hits filed as inhibitors;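 note: IP1 builds up when IMPase is blocked and the TR-FRET signal falls; nearly all actives have a fitted effect of over 50% in size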
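CHO cells stably expressing M1 receptor (2000/well, cultured 16–30 h) treated 30 min at 37C with compound plus low lithium. Cytosolic IP1 by TR-FRET (665/620 ratio and 620 channel) after 10 min lysis; AC50 by Hill fit.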
IMPase inh – membrane-permeable compound that blocks inositol monophosphatase. P97697. CHO-M1 cells, IP1 accumulation, HTRF TR-FRET ratio. inhibition (IP1 accumulation), % at 46.1 µM. 120,000 tested, under 10 active; active = well fitted curve in the direction sought with a large enough effect in the signal ratio, not every such curve was filed as active; inconclusive = small, poorly fitted or top-dose-only effect, or a change in a side signal; inactive = no such curve, though single readings can be large or run the other way; the % refers to the signal ratio;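 note: cells stimulated with carbachol in lithium chloride buffer; higher means more IMPase inhibition seen as more IP1 and lower FRET ratio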
Target sequence (P97697 whole entry, looked up): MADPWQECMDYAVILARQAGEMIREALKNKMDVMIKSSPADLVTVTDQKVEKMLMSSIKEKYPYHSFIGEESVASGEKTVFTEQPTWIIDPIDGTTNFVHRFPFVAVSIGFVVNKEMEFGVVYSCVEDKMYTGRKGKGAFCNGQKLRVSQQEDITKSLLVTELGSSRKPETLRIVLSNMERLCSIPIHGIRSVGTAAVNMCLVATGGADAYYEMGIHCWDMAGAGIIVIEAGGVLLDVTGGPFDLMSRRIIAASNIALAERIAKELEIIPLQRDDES
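Measured: the HTRF emission ratio (665/620 nm) plus the 620 nm donor channel, each fitted to the Hill equation to give AC50. Cells were CHO-M1 given compounds up to 46 uM and a 30 min carbachol stimulation at 37C.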
A number is an active result; i = inactive; ? = inconclusive; nt = no result given; [ ] = remark or other dose. Compounds with a hit are over-represented: about 1.6% of the library has one in this group of screens. Unless noted, calls come from the whole dose curve; as a rule, active = well fitted curve in the direction sought with a large enough effect; inconclusive = small, poorly fitted or top-dose-only effect, or another doubt; inactive = no such curve, though single readings can be large; an effect the other way counts as inactive or inconclusive.

SMILES | HttQ103 aggreg | HTT ATP protect | NPSR antag | LMNA splice mod | IMPase Li inh | IMPase inh
C=CCSSSCC=C | i | i | nt | ? | i | nt
CC(=O)c1c(C)nc2ccc(Br)cc2c1-c1ccccc1 | i | i | i | i | i | nt
COC(=O)c1cc(C)[nH]c2c(C)cc3nc4ccccc4c3c12 | i[9.22 µM] | i[10 µM] | i | nt | nt | nt
COc1ccc(Cc2nnc(N/N=C/c3ccc(Br)cc3)[nH]c2=O)cc1OC | i[9.22 µM] | i[10 µM] | i | nt | nt | nt
CNC(=O)[C@@H]1O[C@@H](n2cnc3c(NCc4ccc(N)cc4)ncnc32)[C@@H](O)[C@H]1O | nt | i[1.9 µM] | nt | nt | nt | i
COc1ccc(NC(=O)CCC(=O)c2ccc(-c3ccccc3)cc2)cc1 | i | i | i | i | 31.6µM | i
Cc1ccc(-n2c(C)cc(C(=O)CSc3nncs3)c2C)cc1 | 10µM | i | i | ? | i | i
Cc1cccc(NC(=O)c2oc3c(c2C)C(=O)CC(C)(C)C3)n1 | 22.4µM | i[0.074 µM] | i | i | i | i
COc1ccc(Nc2c([N+](=O)[O-])ccc3c2=NC2(CCCCC2)N=3)cc1 | i | i | 10µM | i | i | nt
CC(=O)N(Cc1c(C)nn(-c2ccccc2)c1Cl)c1ccc(Cl)cc1 | i | i | ? | i | i | i
CC(=O)Nc1ccc(NC(=O)COC(=O)c2c3c(nc4ccccc24)CCN(Cc2ccccc2)C3)cc1 | 4µM | i[10 µM] | ? | ? | nt | i
Cc1ccc(-n2c(-c3ccccc3)c[n+]3c2CCc2ccccc2-3)c(C)c1 | 3.2µM | i | i | ? | i | nt
CC(O)CN(C)CC/C=C1/c2ccccc2CSc2ccccc21 (stereo not given) | 8.9µM | i[10 µM] | i | ? | i | nt
COc1ccc(C(=O)CCC(=O)Nc2cccnc2)cc1 | i | i | i | ? | i | nt
COc1ccc(Cl)cc1N(C)C(=O)CCc1nc(-c2ccc(C)cc2)no1 | ? | i | ? | ? | i | i
c1ccc(CC2CCN(C3=Nc4cccc5cccc3c45)CC2)cc1 | ? | i | 10µM | ? | i | i
CC(=O)Nc1nonc1NC(C)=O | i | i[10 µM] | i | i | i | i
c1csc(CCNc2ncnc3sc4c(c23)CCC4)c1 | 7.94µM | i | i | ? | i | i
COc1ccc(-n2cnc3ccccc32)cc1 | 14µM | i | i | i | i | i
CN(C)S(=O)(=O)c1ccc(-c2csc(N/N=C/c3ccco3)n2)cc1 | i[9.22 µM] | i[10 µM] | i | nt | nt | nt
Cc1nn(-c2ccccc2)c(Cl)c1CN(C(=O)CCl)c1ccc(Cl)cc1 | 25.1µM | i[10 µM] | ? | ? | i | nt
O=S(=O)(Nc1cccc2cccnc12)c1ccc(S(=O)(=O)N2CCCC2)cc1 | 0.79µM | i[10 µM] | ? | i | i | i
CCOC(=O)C(C(=O)OCC)C1N=C(N)N=C2Oc3ccccc3N21 (stereo not given) | 3.16µM | i[10 µM] | i | i | i | i
O=C(NC(NC(=S)Nc1ccccc1)C(Cl)(Cl)Cl)c1cccc(Cl)c1 (stereo not given) | 11.2µM | i | 12.6µM | ? | i | i
CCc1nc(Cl)c(C#N)c2c1CCCC2 | 11.2µM | i[10 µM] | i | i | i | i
SMILES | HttQ103 aggreg | HTT ATP protect | NPSR antag | LMNA splice mod | IMPase Li inh | IMPase inh
CC(C(=O)N1CCCCC1)N1C(=O)c2ccccc2C1=O (stereo not given) | 32µM | i | i | i | i | i
c1ccc(Nc2ncnc3sc4c(c23)CCC4)cc1 | i | i | i | i | i | i
O=C1COc2ccc(C(=O)NC3CC3)cc2N1 | i | i | i | i | i | nt
O=C1C[C@H]2OCC=C3CN4CC[C@@]5(C(=O)O)[C@H](N1)C2[C@H]3C[C@H]45 (stereo not given in full) | nt | nt | nt | nt | i | nt
COc1ccc(OCC(=O)NC(=S)Nc2ccc3c4c(cccc24)CC3)cc1 | i | nt | i | i | 7.08µM | nt
C=CCn1c(NC(C)c2cc(Cl)ccc2O)nc2ccccc21 (stereo not given) | 11.2µM | i | ? | i | i | i
O=C(Nc1nc2nccc(-c3ccccc3)n2n1)c1ccccc1 | i[9.22 µM] | i[10 µM] | i[7.67 µM] | nt | nt | nt
N#C/C(=N\Nc1cccc(Cl)c1)C(=O)c1ccccc1 | 3.55µM | i | i | ? | i | i
COc1cccc(/C=N/Nc2nccnc2Cl)c1O | 1.26µM | i[10 µM] | i | nt | i | nt
COCCCn1c(SCC(=O)NCc2ccccc2)nc2c(sc3ccccc32)c1=O | nt | nt | nt | i | nt | nt
Brc1ccc(-c2nn3c(-c4ccco4)nnc3s2)o1 | i | i | ? | ? | 11.2µM | ?
CCOC(=O)Cn1c(CN2CCN(C(c3ccccc3)c3ccccc3)CC2)nc2c1c(=O)n(C)c(=O)n2C | i | i[10 µM] | 16µM | ? | i | ?
CC1=C(C(=O)N(C)C)C(c2cccc(Cl)c2)NC(=O)N1 (stereo not given) | 3.98µM | i[10 µM] | i | i | i | i
COc1ncc2nc(-c3cc(F)cc(F)c3)c(=O)n(-c3ccccc3)c2n1 | nt | i | nt | i | i | nt
CC(=O)c1cc2c(cc1NS(=O)(=O)c1ccccc1)OCO2 | i[9.22 µM] | i | i | i | i | i
N#Cc1ccc(CS(=O)(=O)c2nnnn2C2CCCCC2)cc1 | nt | i | nt | nt | i | nt
CN1CCc2nc(N)nc(-c3nc(N)nc4c3CN(C)CC4)c2C1 | nt | i[10 µM] | nt | nt | i | nt
C=CCn1cc(/C=N/Nc2nc3ccccc3[nH]2)c2ccccc21 | i | i[10 µM] | 10µM | ? | i | i
COCc1cc(O)c(O)c(O)c1-c1c(COC)cc(O)c(O)c1O | nt | i | nt | nt | i | nt
COC(=O)c1sccc1NC(=O)C1CC=CCC1C(=O)O (stereo not given) | i | i | ? | i | 10µM | ?
COCOc1ccc(OC)cc1C(=O)/C=C/c1ccc(OC)c(Br)c1 | nt | i | nt | nt | i | nt
O=C(C1=C(O)C(=O)N(Cc2ccccc2)C1c1ccncc1)c1ccco1 (stereo not given) | i | i[10 µM] | i | i | i | i
Cc1ccc(-c2cc(C(F)F)n3ncc(C(=O)N4CCCc5ccccc54)c3n2)cc1 | i | i[10 µM] | i | i | i | i
c1ccc(CN2CCN(c3nc(NCc4ccco4)c4ccccc4n3)CC2)cc1 | ? | i | 10µM | ? | i | i
O=C1CC[C@H](C(=O)N[C@@H]2C[C@H]2c2ccccc2)N1 | i | i | nt | nt | nt | nt
CCCOc1ccc(/C(O)=C2\C(=O)C(=O)N(CCCOC)C23C(=O)N(C)c2ccccc23)cc1 (stereo not given) | i | i[0.074 µM] | ? | i | 10µM | ?
O=C(COC(=O)c1c2c(nc3ccccc13)CCN(Cc1ccccc1)C2)Nc1c(F)cccc1F | i | i[10 µM] | i | ? | i | nt
C[N+](C)([O-])Cc1cc(-c2ccccc2)ccc1O | nt | i[10 µM] | nt | nt | i | nt
